HSF1 activator: HSF-1 activators, primary screen, NIH3T3-HGL cells, MG132 stress, luminescence, single point; activation, % at 9 µM; 300,000 compounds, 1.7% hits; NIH3T3-HGL HSF-1 luciferase reporter, 8 h; 100% = twice DMSO control signal; AID 504408, 2011;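 active = mean replicate activation of at least 50% with a set share of replicates each reaching 50%; inconclusive = only one of those two conditions met; inactive = mean below 50% and too few replicates reaching it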;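 also: 0% = median of the neutral control wells and 100% = twice that signal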
HSF1 inhib: HSF1 inhibitors in luciferase reporter cells, primary screen, cell-based, NIH3T3, luminescence. NIH3T3-HGL HSE-luciferase, MG132-induced, luminescence 8 h; active compounds read low. activity change, negative = inhibition, % at 7.5 µM (by protocol). 300,000 compounds, 0.77% hits. AID 2098, 2009;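 active = more than half of replicate wells show activity change below -50%, luminescence cut by over half; inconclusive = some wells, but at most half, below -50%; inactive = no replicate well below -50%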;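 also: luciferase reports HSF-1 transcriptional activity via heat shock element; 0% = median of DMSO wells and -100% = zero luminescence signal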
AHR act: AHR activators, primary screen, cell-based, luminescence, luciferase reporter, human; AHR-responsive luciferase reporter cells; Aryl hydrocarbon receptor (Homo sapiens), P35869; AID 2796, 2010; activation, % at 5 µM; 320,000 compounds, 2.5% hits; in the data active = activation above about 47%;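 also: 0% = vehicle wells and 100% = reference agonist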
Target sequence (P35869 whole entry, looked up): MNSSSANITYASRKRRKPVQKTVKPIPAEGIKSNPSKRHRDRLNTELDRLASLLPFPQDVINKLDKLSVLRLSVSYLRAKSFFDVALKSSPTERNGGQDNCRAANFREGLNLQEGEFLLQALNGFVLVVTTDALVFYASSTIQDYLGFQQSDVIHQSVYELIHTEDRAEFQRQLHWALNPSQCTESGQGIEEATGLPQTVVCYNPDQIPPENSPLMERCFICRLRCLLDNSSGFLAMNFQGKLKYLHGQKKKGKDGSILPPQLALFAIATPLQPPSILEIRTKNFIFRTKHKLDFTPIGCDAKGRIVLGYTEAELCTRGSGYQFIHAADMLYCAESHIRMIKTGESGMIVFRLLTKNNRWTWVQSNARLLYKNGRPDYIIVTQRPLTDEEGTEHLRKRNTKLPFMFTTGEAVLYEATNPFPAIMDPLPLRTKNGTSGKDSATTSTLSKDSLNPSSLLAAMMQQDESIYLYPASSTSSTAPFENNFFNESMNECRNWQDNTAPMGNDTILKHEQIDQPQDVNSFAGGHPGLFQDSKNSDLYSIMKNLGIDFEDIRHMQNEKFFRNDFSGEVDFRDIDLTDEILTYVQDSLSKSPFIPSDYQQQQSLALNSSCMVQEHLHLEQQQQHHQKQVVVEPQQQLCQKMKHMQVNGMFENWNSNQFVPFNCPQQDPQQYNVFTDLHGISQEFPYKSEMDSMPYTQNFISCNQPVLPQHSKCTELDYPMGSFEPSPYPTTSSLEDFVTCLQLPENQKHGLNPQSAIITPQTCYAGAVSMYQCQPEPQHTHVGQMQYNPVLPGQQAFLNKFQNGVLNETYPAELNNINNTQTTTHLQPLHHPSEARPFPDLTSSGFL
FXN GAA850 act: FXN promoter activators, primary screen, cell-based, luciferase luminescence, HEK293 lucGAA850; HEK293 lucGAA850 FXN promoter luciferase reporter, 24 h; percent of 10 µM SAHA response; activation, % at 6 µM; AID 540364, 2011; 360,000 compounds, 0.56% hits;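 active = activation above the average of all compounds screened plus 3 SD, cutoff fixed separately per campaign, cut at about 7.5% in these data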;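 also: 0% = DMSO wells and 100% = 10 µM SAHA wells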
* hit, by the source's call; ? = inconclusive; . = no result shown. Rows were chosen to be rich in hits. Some 4.6% of all compounds tested hit in one or more screens of this group.

SMILES	HSF1 activator	HSF1 inhib	AHR act	FXN GAA850 act
Cc1[nH]n(-c2ccccc2)c(=O)c1N=Nc1ccc(F)cc1	-7	-3	65*	1
Cc1cc(C)n(S(=O)(=O)/C=C/c2ccccc2)n1	54*	53	-3	-8
Cn1nnnc1SCC(=O)Nc1cccc(S(=O)(=O)N2CCCC2)c1	-6	4	0	2
CCc1cccc(CC)c1NC(=O)COC(=O)c1cccc(S(=O)(=O)N2CCc3ccccc3C2)c1	10	4	5	-1
CCOc1ccc(C(c2c(O)nc(SC)n(C)c2=O)c2c(O)nc(SC)n(C)c2=O)cc1	10	-2	0	0
O=C(/C=C/Nc1ccc(F)cc1)c1ccc(Br)cc1	65*	33	16	6
CC(C)C(CCNC1CCN(C)CC1)c1ccc(Cl)cc1 (stereo unspecified)	0	-6	0	1
COCCN1CCCC(CNCc2cn(C)nc2-c2ccc(Oc3ccccc3)cc2)C1 (stereo unspecified)	-12	-3	0	-1
O=C(Nc1cccc2ncccc12)c1ccc(Cl)cc1	-6	-4	65*	2
Cc1ccccc1NC(=O)COC(=O)c1ccc(S(C)(=O)=O)c([N+](=O)[O-])c1	-94	-93*	-2	4
O=C(COc1ccccc1/C=C1\SC(=O)NC1=O)Nc1ccccc1	28	31	57*	2
Cc1ccc(S(=O)(=O)N2CCN(C(=O)COC(=O)Cc3c(F)cccc3Cl)CC2)c(C)c1	.	.	.	3
C=CCNC(=S)Nc1sc2c(c1C#N)CCCC2	-62	-54*	12	2
COc1cc(C=O)ccc1OCc1cccc(Br)c1	63*	24	7	3
Cn1cc(C(=O)N/N=C/c2ccc3c(c2)OCO3)c2ccccc21	2	-1	-6	-2
COc1ccc(/C=N/NC(=O)c2ccc(N(C)S(=O)(=O)c3ccccc3)cc2)c(OC)c1	58*	9	16	1
c1ccc(CNc2nc(NCc3ccccc3)c3ccccc3n2)cc1	-65	-60*	4	-3
O=C1/C(=C\c2ccc([N+](=O)[O-])cc2)CCc2ccccc21	60*	29	-8	7
Oc1ccc(/C=N/n2cc(-c3ccccc3)[nH]c2=S)cc1	16	11	64*	-1
CCOC(=O)c1c(C)oc2ccc(NS(=O)(=O)c3cccs3)cc12	-9	10	1	-2
O=C(Nc1ccc2c(c1)OCO2)c1ccc[n+]([O-])c1	5	4	48*	1
C/C(=N\Nc1nc2ccccc2[nH]1)c1ccc(N2CCOCC2)cc1	32	3	76*	6
Clc1ccc(COn2c(-c3ccc(Cl)cc3)nc3ccccc32)cc1	60*	35	7	1
COc1cc(C(=O)N(C)C2CCCN(Cc3ccccc3F)C2)cc(OC)c1OC (stereo unspecified)	-81	-77*	-1	-2
C(=N\n1c2ccccc2c2ccccc21)/c1ccccc1	-47	-37	65*	2
SMILES	HSF1 activator	HSF1 inhib	AHR act	FXN GAA850 act
CCC(CC)C(=O)Nc1cccc(C(=O)NC(C)(C)C)c1	-2	-8	2	1
C/C(=N\Nc1nc2ccccc2s1)c1ccc(Br)s1	-40	-33	54*	1
CCOC(=O)c1c(NC(=S)Nc2ccc(Cl)cc2)sc(C)c1C	-14	15	.	-1
CCCCN(CCCC)C(=O)CSc1nnc2n(C)c(=O)c3c4c(sc3n12)CCCC4	.	.	.	-1
COc1ccc(OC)c(NC(=O)CSc2nc3ccccc3cc2Cc2ccccc2)c1	-65	-54*	1	0
COC(=O)CC/C(O)=C1/C(=N)CC(C)(C)CC1=O	58*	23	0	-1
Nc1nccc(-c2ccc(-n3cnc4ccccc43)cc2)n1	-38	-32	48*	-5
CCCc1nnc(N2C(=O)c3cccc4cccc(c34)C2=O)s1	5	10	73*	1
c1ccc(C2=NC(c3ccccc3)CC2)cc1 (stereo unspecified)	.	.	.	2
Cn1c(=O)c2c(ncn2Cc2cc(-c3ccccc3)no2)n(C)c1=O	29	4	5	-2
COC(=O)c1ccc2nc(NC(=O)C(C)(C)C)sc2c1	-66	-55*	-3	-8
Cc1cc(OCC(=O)N2CCN(c3ccccn3)CC2)c(C)cc1Br	16	4	54*	2
CN(C)S(=O)(=O)Oc1ccsc1C(=O)Nc1ccc(Br)cc1	18	6	11	0
O=C(O)c1cc([N+](=O)[O-])ccc1NCc1cccnc1	-12	2	0	3
Cc1ccc(C(=O)c2oc3nc(C)cc(C)c3c2N)cc1	2	-7	95*	2
CC(C)c1ccc(/C=N/NC(=O)c2cccc(Cl)c2)cc1	55*	36	7	-1
N#Cc1ccccc1NC(=O)c1ccc2c(Cl)c3c(nc2c1)CCCC3	113*	72	5	6
COc1ccccc1C(=O)NC(=S)Nc1cccnc1Cl	-28	-22	75*	0
c1coc(-c2ccnc(-n3cccc3)n2)c1	-3	-1	3	-1
Cc1ccc(CCSc2ccc(C(C)C)cc2)cn1	16	4	0	-3
N/C(=N\OC(=O)c1ccc2ccccc2c1)c1ccccn1	-89	-85*	-13	-7
CCCn1c(C)cs/c1=N\C(=S)Nc1ccccc1	1	13	48*	-2
O=C(c1ccco1)N1CCN(c2ncnc3c(-c4ccc(Cl)cc4)nsc23)CC1	-50	-44	58*	-7
CC(=O)NCCNc1nc2c(-c3cccc(C)c3)nnn2c2ccccc12	7	1	44	0
CC(C(=O)NCc1ccccc1)N1C(=O)C2CC=C(Cl)CC2C1=O (stereo unspecified)	4	-6	2	1
SMILES	HSF1 activator	HSF1 inhib	AHR act	FXN GAA850 act
CCN(CC)C(=O)Sc1cccc2cccnc12	2	4	8	1
O=C(Oc1ccc(Cl)c2cccnc12)c1cccc([N+](=O)[O-])c1	1	-3	24	0
O=C(Cc1coc2ccc3ccccc3c12)Nc1nnc(C2CC2)s1	-6	-9	69*	-7
CC(=O)Nc1sc2c(c1C#N)CCCCC2	.	.	11	1
Cc1cccc(Nc2nc(N)c([N+](=O)[O-])c(N3CCOCC3)n2)c1	-11	-2	14	7
Cc1ccc(NC(=O)/C=C/c2ccc3c(c2)OCO3)cc1S(=O)(=O)N1CCOCC1	13	-7	16	0
CC(=O)Nc1ccc(/C(C)=N\NC(=O)c2ccc(-c3ccccc3)cc2)cc1	3	0	14	.

Assay outcomes (PubChem)
